# ± gives the standard deviation of the averaged measurements. Over roughly 33,000 sequences, “E-score (rank enrichment, -0.5 to 0.5)” has its median near -0.0028; the highest 2% begin near 0.23. Many of the other results were omitted from the sample, so the highest values are more common in it than they were.
# System: 2Sb-muMax20 (muMax20 with two 1,3-bis(methyl)benzene Cys staples, A13C/A17C and Q88C/A92C, C-terminal Lys)
# Assay: PBM 8-mer E-score (E-score (rank enrichment, -0.5 to 0.5)); higher = stronger preferential binding
# Experimental: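 Protein binding microarray (universal PBM chip covering all 10-mers in fixed probe flanks) with chemically synthesized human Max(13-93) bHLH-LZ analogs (not full-length Max) bearing noncanonical residues (hArg, Tha, Aib, Nle at 65) and aromatic Cys staples. Read-out per 8-mer (and its reverse complement): E-score (rank-based enrichment, -0.5 to 0.5) and Z-score of median probe intensity.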
row,Sequence,PBM 8-mer E-score
1,AGATGTTG,-0.0885 ± 0.12
2,GTATATTA,0.188 ± 0.012
3,AATATCCC,0.245 ± 0.056
4,GATAATCA,0.188 ± 0.037
5,ATGCAATA,0.269 ± 0.021
6,CTTGTATA,0.164 ± 0.018
7,TATCAACA,0.0969 ± 0.067
8,CACCTATA,0.232 ± 0.056
9,GCATAGTA,0.234 ± 0.05
10,AGGGCGGC,-0.161 ± 0.057
11,TACAGACA,0.0665 ± 0.048
12,CCTCCCGA,-0.19 ± 0.041
13,CAACATGA,0.232 ± 0.044
14,ACATGTTC,0.144 ± 0.088
15,CAGTAAGG,-0.0281 ± 0.052
16,TAACTGGA,-0.0436 ± 0.0063
17,ATGTCTGC,-0.0456 ± 0.036
18,CTGGTACA,0.0235 ± 0.024
19,ATAACGTG,0.277 ± 0.022
20,GCTATATA,0.173 ± 0.019
21,ACTACACG,0.0218 ± 0.034
22,AGCACGTG,0.431 ± 0.0076
23,GCCCTCAA,0.0476 ± 0.024
24,CAAGCGCA,0.27 ± 0.03
25,AATTACCC,0.286 ± 0.012

row,Sequence,PBM 8-mer E-score
1,AATATATA,0.162 ± 0.015
2,CCCACCCA,0.387 ± 0.029
3,CGTAATTA,0.202 ± 0.046
4,CTACTTTA,-0.0218 ± 0.0086
5,CCCCAAAG,-0.0426 ± 0.063
6,AATATGGG,0.178 ± 0.024
7,GCCCCGCC,0.233 ± 0.12
8,GACCTGGA,-0.164 ± 0.035
9,AATGCGCT,0.0765 ± 0.063
10,ATACGTGA,0.0108 ± 0.014
11,AGTGGGCA,0.0757 ± 0.023
12,ATAGATAA,0.185 ± 0.09
13,AATGCATC,0.174 ± 0.028
14,ATATAAAA,0.186 ± 0.049
15,ACGCCCCG,-0.046 ± 0.025
16,AGAGCAAA,-0.124 ± 0.036
17,CAGCAGGC,-0.139 ± 0.04
18,CAACCCCC,-0.167 ± 0.046
19,GATGCGTA,0.126 ± 0.054
20,ACCCCAGT,0.336 ± 0.028
21,GGGTGTAA,0.0984 ± 0.049
22,ATGCTTCC,-0.0299 ± 0.042
23,ACCCAAAA,-0.0026 ± 0.17
24,ATATCGAA,0.0967 ± 0.018
25,ATTGATTA,0.0825 ± 0.032

row,Sequence,PBM 8-mer E-score
1,ACATTTTA,0.242 ± 0.054
2,GCTGCGCA,-0.147 ± 0.022
3,AAGCCCCG,0.0771 ± 0.022
4,TAGAACGA,0.0786 ± 0.036
5,CCACGTTA,0.3181 ± 0.0019
6,CAATAAAA,0.284 ± 0.016
7,CCCCCCCG,-0.2 ± 0.13
8,CAGAGCAG,-0.155 ± 0.026
9,ATATTTTA,0.238 ± 0.0056
10,TCCCCACA,0.261 ± 0.055
11,GCATTATA,0.14 ± 0.041
12,GACTTCAC,-0.0215 ± 0.052
13,AGTGGGAA,0.105 ± 0.12
14,AATGCAAC,0.0741 ± 0.045
15,ATTTGTTA,0.187 ± 0.0095
16,AAAGAGGG,0.0479 ± 0.037
17,TACGTGCA,0.1615 ± 0.00067
18,ATTCATTC,0.249 ± 0.029
19,TGAAGAAA,-0.0313 ± 0.065
20,AAGGCCCC,0.068 ± 0.039
21,CGGAATGC,-0.00566 ± 0.015
22,ATACATTC,0.32 ± 0.023
23,TATATACA,0.173 ± 0.0038
24,CTATATCC,0.217 ± 0.014
25,CACCATTA,-0.044 ± 0.042

row,Sequence,PBM 8-mer E-score
1,ACATTGAT,0.105 ± 0.0059
2,AATAAGTA,0.285 ± 0.0052
3,AATTGGCT,0.131 ± 0.011
4,TATAGCGA,0.0513 ± 0.037
5,GCATAACC,0.0156 ± 0.029
6,GGTCAATA,0.238 ± 0.015
7,CACATCGG,-0.0961 ± 0.052
8,GGCCACAC,-0.0997 ± 0.082
9,TACGAAGA,0.16 ± 0.034
10,ACTACACA,0.266 ± 0.055
11,GCCCCTCC,0.274 ± 0.099
12,CGCCTTCC,-0.134 ± 0.085
13,CGACGCCC,9e-05 ± 0.053
14,CGTTTAAC,0.0567 ± 0.0093
15,CTACCCCA,0.259 ± 0.021
16,GACTACTA,0.123 ± 0.086
17,CTTGTGTA,0.116 ± 0.033
18,CGAAGTCA,-0.106 ± 0.12
19,TCTAGTCA,0.105 ± 0.035
20,CAATGAGC,-0.0934 ± 0.018
21,ATTTTCCC,0.17 ± 0.024
22,GATTAATC,-0.0411 ± 0.03
23,CCAAGCAA,0.0514 ± 0.029
24,AATTAAAC,0.19 ± 0.065
25,CAATTGGG,0.233 ± 0.044

row,Sequence,PBM 8-mer E-score
1,CCCATTGA,0.02 ± 0.063
2,ATATAACC,0.16 ± 0.041
3,AGTTAATG,0.232 ± 0.025
4,GTCCCCGA,0.0628 ± 0.032
5,CTATCATA,0.149 ± 0.03
6,GATGACCC,-0.157 ± 0.019
7,ACTATAAG,0.0622 ± 0.044
8,GGGGGAAA,0.0837 ± 0.028
9,ATACGCAG,-0.0883 ± 0.0056
10,AACAAGAT,0.136 ± 0.05
11,GAACATAA,0.198 ± 0.058
12,GTTGCTAA,0.124 ± 0.023
13,ATTCCCCC,-0.0763 ± 0.046
14,GATTACCC,0.093 ± 0.041
15,AAGTTTAC,-0.0181 ± 0.035
16,ACCCAAGT,0.282 ± 0.052
17,AGGAAGGC,-0.0526 ± 0.077
18,ACGTGGTA,0.216 ± 0.024
19,AGACGTGC,-0.124 ± 0.021
20,AGCGATCA,-0.298 ± 0.021
21,TGGGGAAA,0.314 ± 0.049
22,CCCCCACA,-0.26 ± 0.052
23,CTAACACA,-0.028 ± 0.069
24,AGATCCAG,-0.0734 ± 0.013
25,ATTAAGTA,0.236 ± 0.026

row,Sequence,PBM 8-mer E-score
1,ACGTCGGC,0.0307 ± 0.079
2,GGAACATA,0.0124 ± 0.063
3,ACTAAGGC,0.00844 ± 0.07
4,ATACAAAA,0.296 ± 0.014
5,AATTTCCC,0.301 ± 0.032
6,AGGTAAAT,0.0873 ± 0.074
7,GTAAACGA,-0.00855 ± 0.0052
8,CACCTCTG,-0.0833 ± 0.03
9,GACTGAGC,-0.267 ± 0.057
10,CAACACAA,0.0293 ± 0.052
11,AGTGGCTA,-0.0163 ± 0.084
12,GATCTCCC,0.122 ± 0.056
13,CACACGTC,-0.172 ± 0.057
14,CGGATAAA,0.0371 ± 0.069
15,GATACTCC,-0.0231 ± 0.06
16,CCCTCACC,0.0586 ± 0.062
17,AGTGGGAG,-0.0115 ± 0.017
18,CACATTCC,-0.108 ± 0.075
19,TCACGTGA,0.439 ± 0.033
20,AATGCATG,0.26 ± 0.017
21,ACCGCTAT,-0.0561 ± 0.049
22,ATTATATC,0.224 ± 0.0096
23,ATGATCCG,-0.186 ± 0.035
24,AAAATATA,0.178 ± 0.027
25,AAATAGGC,0.0499 ± 0.12

row,Sequence,PBM 8-mer E-score
1,AATACAAC,0.218 ± 0.053
2,CGAATTAA,0.00973 ± 0.029
3,CGACGTGC,-0.0806 ± 0.038
4,ACGATCGC,0.0439 ± 0.021
5,GAAGTTGC,-0.202 ± 0.021
6,AATAAACA,0.195 ± 0.025
7,ATGGACCG,-0.222 ± 0.029
8,GTGGGATA,0.274 ± 0.071
9,CCCCACAA,0.264 ± 0.0045
10,GATAGGGA,-0.111 ± 0.072
11,CCACTCAA,0.199 ± 0.032
12,GTGGGGAA,0.293 ± 0.012
13,ATATTCAA,0.171 ± 0.023
14,CGATTGCA,-0.00806 ± 0.061
15,AATACGTC,0.0547 ± 0.024
16,TACCTTAA,-0.0174 ± 0.012
17,ATCATTAA,0.0944 ± 0.13
18,AAACGACC,0.115 ± 0.032
19,AAATAAAT,0.172 ± 0.013
20,AATGGCGA,0.135 ± 0.067
21,ACGCGGTC,-0.0575 ± 0.016
22,CGTATCTA,-0.126 ± 0.083

# Reference: the supplement of paper PMC12636033
